Gal4-VP16 FLuc: counter-screen for ROR gamma inhibitors: Gal4-VP16 reporter | 310,000 compounds, 3.5% hits | Drosophila S2 Gal4-VP16 UAS-luciferase, luminescence, 20 h | Potency, µM (top dose mostly 53.6 µM), hits mostly inhibitors | AID 2546;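 note: Gal4-VP16 expression switched on by copper sulfate through the metallothionein promoter; nearly all actives have a fitted effect of over 50% in size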
TDP1 cell noCPT: qHTS for Inhibitors of human tyrosyl-DNA phosphodiesterase 1 (TDP1): qHTS in cells in absence of CPT; DT40 Tdp1-/- hTDP1 cells, no CPT, ATP luminescence, 48 h; Potency, µM (doses to about 46.2 µM), actives largely listed as inhibitors; 420,000 compounds, 15% hits; note: nearly all actives have a fitted effect of over 55% in size
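Luminescent ATP content (CellTiter-Glo) served as the growth readout. Knockout chicken DT40 cells expressing human TDP1 were exposed to compounds without camptothecin for a minimum 48 hr at 37 °C.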
ELG1 DNA repair: inhibitors of ELG1-dependent DNA repair in HEK293T cells; 330,000 compounds, 2.3% hits; Potency, µM (series often up to 46.1 µM), actives largely listed as inhibitors; HEK293T ELG1-luciferase reporter, luminescence, 16 h; DNA damage induced by 5-fluorouridine; AID 504467; note: nearly all actives have a fitted effect of over 55% in size
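In this reporter screen, reduction of luminescence relative to DMSO vehicle indicated activity. Compounds and 5-fluorouridine were added together to 2,000 cells per well, incubated for 16 hr at 37 °C, then developed with ONE-Glo.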
DT40 TDP1 CPT: DT40-hTDP1 cell growth loss with CPT. Potency, µM (series often up to 46.2 µM), hits mostly inhibitors. 420,000 compounds, 12% hits. chicken DT40 Tdp1-/-;hTDP1 cells + 20 nM CPT, ATP luminescence, 48 h; note: nearly all actives have a fitted effect of over 55% in size
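Chicken DT40 Tdp1-/- cells stably complemented with human TDP1 were seeded at 400 cells/well in medium containing 20 nM camptothecin, exposed to pin-transferred compounds, and grown at 37 °C for at least 48 hr. Viability was read as ATP luminescence.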
RORgamma inh: ROR gamma (mouse) transcription inhibition; P51450; Drosophila S2 Gal4-RORgamma UAS-luciferase reporter, 20 h; Potency, µM (doses to about 53.6 µM), usual class: inhibitors; 310,000 compounds, 5.4% hits; AID 2551; note: nearly all actives have a fitted effect of over 60% in size
Target sequence (P51450 whole entry, looked up, the tested form may be a part): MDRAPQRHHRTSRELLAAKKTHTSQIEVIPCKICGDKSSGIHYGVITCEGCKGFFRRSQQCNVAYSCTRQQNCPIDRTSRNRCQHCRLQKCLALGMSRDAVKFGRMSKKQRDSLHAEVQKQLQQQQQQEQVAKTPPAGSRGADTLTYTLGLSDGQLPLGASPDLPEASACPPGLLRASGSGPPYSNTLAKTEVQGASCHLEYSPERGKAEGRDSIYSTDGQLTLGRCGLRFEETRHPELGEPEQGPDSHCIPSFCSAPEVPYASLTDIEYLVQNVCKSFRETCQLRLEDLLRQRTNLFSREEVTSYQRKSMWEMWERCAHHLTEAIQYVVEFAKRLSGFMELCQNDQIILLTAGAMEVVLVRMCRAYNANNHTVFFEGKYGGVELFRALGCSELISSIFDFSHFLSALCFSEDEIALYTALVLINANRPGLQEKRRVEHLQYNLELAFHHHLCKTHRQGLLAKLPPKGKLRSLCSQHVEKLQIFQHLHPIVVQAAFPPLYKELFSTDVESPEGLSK
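Stable Schneider cell line, Gal4 DNA-binding domain fused to ROR gamma, UAS-luciferase. Cmpd 1 hr RT → CuSO4 700 uM final → 20 hr RT → luciferase reagent 10 min → luminescence.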
IL1B secr inh: blocks inflammasome-driven IL-1 beta release. AID 743279. activity change, % at 57.5 µM. 360,000 compounds, 4.7% hits. THP-1 LPS/ATP IL-1B secretion, AlphaLISA, 16 h; hits give low values; in the data active = activity change below about -50%; inconclusive = mostly about -30% to -49%
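Secreted IL-1B measured by AlphaLISA bead assay after 16 h compound exposure of THP-1 cells; compounds (final up to 57.5 uM) added 1 h before LPS (250 ng/mL) and ATP (1.25 mM) stimulation; lower signal means less secretion.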
Hits are given with their value; i = inactive; ? = inconclusive; nt = not tested or not shown; [ ] = remark or other dose. A selection: hits, their analogues and other compounds. The true share with any hit is near 21%. Unless noted, calls come from the whole dose curve; as a rule, active = well fitted curve in the direction sought with a large enough effect; inconclusive = small, poorly fitted or top-dose-only effect, or another doubt; inactive = no such curve, though single readings can be large; an effect the other way counts as inactive or inconclusive.

SMILES	Gal4-VP16 FLuc	TDP1 cell noCPT	ELG1 DNA repair	DT40 TDP1 CPT	RORgamma inh	IL1B secr inh
Cc1ccccc1N1CN(Cc2ccco2)CNC1=S	?	i	i	i	10µM	i
CCOc1ccc(NC(=O)c2c(NC(=O)CN3CCN(C)CC3)sc3c2CCC3)cc1	i	nt	i	nt	i	nt
CCn1c(SCc2ccc(F)cc2)nc2ccccc2c1=O	i	i	i	i	i	i
COc1cccc(CC2(CO)CCN(Cc3ccc4cccc(F)c4n3)CC2)c1	i	?	i	i	i	-71
COC(=O)C[C@H]1C=C[C@@H](NS(=O)(=O)c2ccccc2)[C@@H](CO)O1	nt	i	nt	i	nt	i
Cc1cc(COc2ccccc2)oc1C(=O)O	6.3µM	i	?	i	5µM	i
O=C1N(c2ccccc2)C(c2ccc(Cl)cc2)N2CCCN12 (stereo unspecified)	i	i	i	i	i	i
COCCN1CCC(CNCc2cn[nH]c2-c2ccc(C)c(C)c2)C1 (stereo unspecified)	i	i	i	i	i	?
CC(Sc1nc(-c2ccccc2)cc(C(F)(F)F)n1)C(=O)O (stereo unspecified)	i	i	i	?	i	i
O=C(COc1ccc(Cl)cc1Cl)NCCN1CCCC1	nt	i	nt	i	nt	i
CC1(C)Cc2c(sc3ncnc(NN)c23)CO1	?	?	?	?	?	i
COc1ccccc1OCCCn1c(C)c(C#N)c2ccccc21	i	26µM	i	21µM	i	i
CCc1c(C)nc2ncnn2c1NCCc1ccc(OC)cc1	18µM	3.5µM	?	2.8µM	i	i
COc1ccc(N2CCN(c3nc4cc(C)ccc4cc3C=O)CC2)cc1	i	?	i	?	?	-64
CC(C)n1cc(C(=O)c2ccccc2O)cc(C#N)c1=O	i	i	i	i	i	i
CS(=O)(=O)c1ccc(Nc2nc(C(N)c3ccccc3)cs2)cc1 (stereo unspecified)	nt	?	nt	?	nt	i
CCOc1ccc(C(=O)NCc2nc3cccnc3n2Cc2ccc(F)cc2)cc1OCC	nt	i	nt	i	nt	nt
O=C(Cn1c(=S)[nH]c2ncccc2c1=O)NCCc1ccccc1	i	nt	i	nt	i	nt
CC(=O)NC(c1ccc(F)c(F)c1)c1nc(-c2cccc(C(C)C)c2)cs1 (stereo unspecified)	nt	23.1µM	nt	16.4µM	nt	?
COC(=O)c1sc(NC(=O)c2oc3ccccc3c2C)nc1C	?	3.7µM	?	?	i	i
CCOC(=O)C1(CCCc2ccccc2)CCN(CCCn2cccn2)CC1	i	?	i	i	i	i
COc1cc(C(=O)NCC(=O)N/N=C/c2ccccn2)cc(OC)c1OC	i	i	i	i	i	i
CCCCCCOC(=O)C(C#N)c1nc2ccccc2nc1N1CCCCC1 (stereo unspecified)	i	?	i	?	i	i
CCOC(=O)N1CCc2c(sc(NCc3cccc(F)c3)c2C(=O)Nc2ccc(OC)cc2)C1	nt	16µM	nt	?	nt	nt
CC(C)N1C(=O)C(=O)N(CC(=O)N2c3ccccc3CC2C)C1=O (stereo unspecified)	nt	i	nt	i	nt	i
SMILES	Gal4-VP16 FLuc	TDP1 cell noCPT	ELG1 DNA repair	DT40 TDP1 CPT	RORgamma inh	IL1B secr inh
c1ccc(-c2nc3c4ccccc4ccn3c2CN2CCOCC2)cc1	i	18.4µM	?	10.3µM	?	i
CCOCCCN(C(=O)Cn1nnc(-c2ccc(C)o2)n1)C(C(=O)NC1CCCC1)c1ccco1 (stereo unspecified)	i	i	i	i	i	i
CC(=O)Nc1ccc(-c2ccnc3c2CC(C)(C(=O)Nc2ccc(F)c(Cl)c2)O3)cc1 (stereo unspecified)	nt	23µM	nt	?	nt	-62
COCCn1c(=O)c(-c2ccc(Cl)cc2)nc2cncnc21	i	i	nt	i	i	nt
CC1(C(=O)Nc2nccs2)CCN1C(=O)CC(c1ccccc1)c1ccccc1 (stereo unspecified)	nt	21µM	nt	16µM	nt	i
COC(=O)[C@@H]1CC[C@H](C)[C@@H](c2ccc(C)cc2)N1C(=O)c1ccc(/C=N\OC[C@@H](O)[C@H]2O[C@H]3OC(C)(C)O[C@H]3[C@@H]2O)cc1	i[10 µM]	nt	nt	nt	i[10 µM]	nt
CC1(C)CC2CC(C)(CN2C(=O)COC(=O)c2cccnc2Cl)C1 (stereo unspecified)	nt	i	?	i	nt	i
Cc1nn(-c2ccccc2)c2c1cc1c(=O)[nH]c(=O)nc-1n2-c1cccc(Cl)c1	nt	i	nt	i	nt	nt
CC(=O)c1cccc(-c2ccnc3c2CC(C(=O)NCc2ccco2)O3)c1 (stereo unspecified)	nt	0.82µM	nt	0.82µM	nt	i
CC(=O)c1cccc(NC(=O)c2ccc3c(c2)c(C)c(C)n3Cc2ccc(Cl)cc2)c1	nt	9.2µM	nt	14.6µM	nt	nt
COc1cc(NC(=O)N2CCc3c(sc4c3CCCC4)C2c2ccccc2)cc(OC)c1OC (stereo unspecified)	nt	20.6µM	nt	10.3µM	nt	nt
CN(C)C(=O)c1ccc(Nc2nc(-c3cccs3)nc3ccccc23)cc1	i	7.3µM	?	10µM	i	-74
CC(O)CCC(=O)NCCNC(=O)CCC(C)O (stereo unspecified)	i	?	?	25.9µM	i	i
Cc1n[nH]c(=O)nc1N1CCc2ccccc2C1	i	18µM	nt	i	i	i
CN(c1ccc(OCC(=O)NC2CCC(O)CC2)cc1)S(=O)(=O)c1ccc(Cl)cc1 (stereo unspecified)	nt	13µM	i	?	nt	i
CCN(CC)c1ccc(/C=C/c2cc(-c3ccccc3)c3ccccc3n2)cc1	i	26µM	i	i	i	i
